Here are results for 64 compounds from ChEMBL document CHEMBL3988442, “University of Dundee, Small-Polar-MMV Screening Library” (2021).

Molecules are shown by their SMILES. Among all 48,000 compounds or so, about 13,000 (27%) showed an effect of 50% or more. The list shows a part of the results.

The subject of the experiment is Wolbachia pipientis. Briefly: Anti-Wolbachia Cell-Based Screen. The following applies: 5 µM. The format is functional. More on the design: scale not given: in the data most compounds retested in dose-response had high values.
On to `CCN1CCC(CNC(=O)Nc2cccnc2OC)CC1`, for which the “Percent Effect” value was 15.3%. For `O=c1cc(Cn2ccnc2)nc2n1CCCN(Cc1ccsc1)C2`, the “Percent Effect” value amounted to 9.464%.

As to `Cc1noc(C)c1CN1Cc2ccnn2CC(C(=O)NCC2CC2)C1.O=C(O)C(F)(F)F.O=C(O)C(F)(F)F` (centres undefined), the “Percent Effect” value was -16.43%. With `CN1CCc2c(CNc3ncccn3)n[nH]c2C1.O=C(O)C(F)(F)F`, the “Percent Effect” value is listed as -10.34%. For the compound `Fc1cnc(N2CCCC3(CCN(c4ncccn4)C3)C2)nc1` (centres undefined), the “Percent Effect” value was determined as 88.49%. In the case of `CNC(=O)[C@@H]1COC[C@H]2CN(C(=O)c3cccc(OC)c3)C[C@H]21` it was 4.207%. For the compound `CC(C)CC(CCO)CNC(=O)N1CC(C)(C)C1(C)C` (centres undefined), the “Percent Effect” value turned out to be -21.83%.

As for `Cc1cc(CN2CC3(CCN(C(=O)C4CC4)CC3)CC2C(=O)O)oc1C` (centres undefined), the “Percent Effect” value is listed as -14.13%. In the case of `CCC(Cn1ccnc1)n1cnc2c(C)csc2c1=O` (centres undefined) it was 163.7%; in that of `CCOc1nnc(CN(Cc2ccccc2)CC(O)c2ccco2)s1` (centres undefined), 2.067%; in that of `CCC(=O)N1CCC(Cc2nccnc2Nc2ccccn2)CC1`, 7.091%. In the case of `O[C@@]1(CNCCOc2ccccc2)CCCN2CCCC[C@@H]21` it was -8.201%; in that of `COc1cc2c(cc1OC)CN(C(=O)NCC1CCCO1)CC2` (centres undefined), 106.4%. As for `c1cncc(NCCNC2CCSCC2)c1`, the “Percent Effect” value is reported as -10.95%. In the case of `CN1Cc2ccccc2CC2(CCN(C(=O)N3CCOCC3)CC2)C1=O` it was 102.4%.

For the compound `CCc1noc(CNc2ccc(C(=O)N3CCCC3)cc2C)n1`, the “Percent Effect” value came to 101.8%.

For the compound `Cn1cnnc1C1CCN(c2cncc(-n3cccn3)n2)CC1`, the “Percent Effect” value was 0.9995%. In the case of `CC(C)S(=O)(=O)c1ccccc1C(=O)NCC1Cc2ccccc2O1` (centres undefined) it was -14.53%. In the case of `CC(C)CC(=O)N1C[C@@H]2CCN(c3cnccn3)C[C@@H]2C1.O=C(O)C(F)(F)F` it was 83.3%. In the case of `CN1CCC(c2cccc(C(=O)N(C)C)n2)CC1` it was 118.3%. For the compound `Cc1noc([C@@]23CCO[C@@H]2CCN(C(=O)c2c(C)noc2C)C3)n1`, the “Percent Effect” value was -5.968%.

As to `O=C(CCc1cc2n(n1)CCCN(C(=O)[C@H]1CCCO1)C2)NC1CC1`, the “Percent Effect” value is recorded as 170.3%. In the case of `CC(CNC(=O)Nc1ccc(N(C)C)nc1)Cn1cccn1` (centres undefined) it was 10.01%; in that of `Cc1cc(C)nc(Nc2cccc(C3CCCN(C)C3)n2)n1.O=CO` (centres undefined), -4.261%. In the case of `Cc1ccc(N2CC[C@@H]3O[C@@H](COCc4cccnc4)CC[C@@H]32)nn1.O=C(O)C(F)(F)F.O=C(O)C(F)(F)F` it was 4.893%.

With `Cc1cnc(N2CCC3(C2)CN(S(=O)(=O)C2CC2)C3)nc1`, the “Percent Effect” value is -23.78%. `CN(C)Cc1nc2c(o1)CN(C(=O)c1ccncc1F)C2`: the “Percent Effect” value was -6.758%. In the case of `Cc1nc(CCCNC(=O)C2CC(=O)N(C(C)(C)C)C2)sc1C` (centres undefined) it was -4.767%; in that of `CCC(C(=O)NCc1ccncc1)N(c1ccc(OC)cc1)S(C)(=O)=O` (centres undefined), -7.147%. Consider `Cn1cc(CN2CCOC3(CCCN(C(=O)c4ccco4)C3)C2)cn1.O=C(O)C(F)(F)F` (centres undefined), for which the “Percent Effect” value is reported as -10.52%. In the case of `Cn1c(=O)c2sccc2n(CC(=O)Nc2cccc(Cl)c2)c1=O` it was 134.9%. In the case of `N#Cc1cc(Cl)ccc1N1CCOC(C(N)=O)C1` (centres undefined) it was -16.78%. For the compound `Cc1nnc(NC(=O)NCc2cccnc2N(C)C)s1`, the “Percent Effect” value was found to be 4.263%. On to `Cc1nc(NCCc2noc(C3CCCO3)n2)c2sccc2n1` (centres undefined), for which the “Percent Effect” value is 194.7%. In the case of `O=C(O)[C@@H]1CN(C2CCOCC2)C[C@H]1C1CC1` it was 12.44%. In the case of `Cn1cccc1C(=O)N1CCN(Cc2ccncc2)c2ncccc2C1.O=C(O)C(F)(F)F.O=C(O)C(F)(F)F` it was -28.33%. For the compound `Cc1noc(C)c1-c1nc(C2CCCN(CCC(N)=O)C2)ccc1CO` (centres undefined), the “Percent Effect” value is recorded as 98.23%. In the case of `CN(Cc1cc(C(C)(C)C)n[nH]1)C(=O)c1ccc2nccn2c1` it was 54.27%; in that of `COCC(=O)N1CCN(Cc2nnc(C(C)(C)C)o2)CC1`, -20.23%. In the case of `CC(C)c1noc(CN(C)C(c2ccc(F)cc2)c2cccnc2)n1` (centres undefined), the “Percent Effect” value is on record as 7.35%. In the case of `NC1(C(=O)NCC2CCCN(Cc3ccccc3F)C2)CCCC1` (centres undefined) it was -12.52%; in that of `CC(=O)N[C@@H]1CN(c2nc(C(N)=O)cs2)C[C@H]1c1ccc(C)o1`, 3.94%; in that of `c1ccc2cc(OCCN3CCn4c(nnc4C4CC4)C3)ccc2c1`, 2.138%.

Turning to `Cc1ncncc1-c1ccnc(NC(C)C)n1`, the “Percent Effect” value came to 107.6%.

As for `COc1ccccc1-c1ncc(CN2C[C@@H](N(C)C)[C@H](C(C)C)C2)s1`, the “Percent Effect” value was -33.52%. In the case of `CCOCCCC(=O)NCc1ccnc(N2CCN(C)CC2)c1` it was 8.829%; in that of `Cn1cccc1C(=O)NCc1cnc2n1CCN(C(=O)c1ccoc1)C2`, -3.453%. `CC(=O)N1C[C@@H](c2ccsc2)[C@@H]2CN(Cc3ccccc3)CC[C@@H]21`: the “Percent Effect” value is on record as 3.604%. On to `Cc1ccc(OCC(=O)N(C)Cc2ccc(F)cc2)cn1`, for which the “Percent Effect” value is -1.613%.

`CC1COc2ccccc2N1C(=O)CCc1cscn1` (centres undefined): the “Percent Effect” value came out at -5.764%. In the case of `CCC(CNc1ncnc2oc(C)nc12)Cc1ccccc1` (centres undefined) it was -28.36%; in that of `CC(C)N(CCSc1ncnc2[nH]ncc12)C(C)C`, -23.68%; in that of `O=C(CCOc1ccccc1F)N1CCOCC1`, 105.4%. In the case of `Cc1cc(-c2cc(F)ccc2C(=O)O)nc(C2CCCCN2C(C)C)n1` (centres undefined) it was 125.8%. With `COc1cccc(OCC2CCCN(C(=O)c3cnc(C)nc3O)C2)c1` (centres undefined), the “Percent Effect” value was -22.18%. Turning to `Cc1cc(CNC(=O)Nc2ccc(C(=O)NC3CC3)cc2)no1`, the “Percent Effect” value was 1.867%. In the case of `O=C(c1ccccn1)N1CCC(Cc2cnc3[nH]ccc3c2)CC1` it was 136.1%. In the case of `Cc1cc(C[S+]([O-])CC(=O)Nc2c(C)cccc2C)no1` (centres undefined) it was 4.503%; in that of `CN1CC(=O)N(c2cccc(F)c2)CC12CCN(S(=O)(=O)C1CC1)C2.O=C(O)C(F)(F)F` (centres undefined), -1.497%; in that of `COc1cc(CNCc2c(C(C)C)nn(C)c2N(C)C)ccn1`, -8.861%. As for `O=C1NC(C(=O)NCc2cccnc2Oc2ccc(F)c(F)c2)CO1` (centres undefined), the “Percent Effect” value was 103.5%. In the case of `CCC(=O)N1CCN(C(=O)Nc2cccc(C#N)c2)[C@H]2CS(=O)(=O)C[C@H]21` it was -1.601%. `CN(C)CCN(C)C1CCCN(C(=O)c2ccc(Cn3ccnc3)o2)C1` (centres undefined): the “Percent Effect” value amounted to -5.736%. As to `CC(C)n1c2ccccc2c2c1cc(C(=O)N(C)C)n2C(=O)N(C)C`, the “Percent Effect” value was 90.72%.
